# Most compounds without a hit are left out; they make up all but 3% or so of the library.
# rTrxR1 inhibitor = inhibitors of rat thioredoxin reductase 1; O89049; recombinant rTrxR1, NADPH fluorescence consumption, selenite substrate; Potency, µM (highest dose often 114 µM), for the others: at the highest dose activity change, negative = inhibition, usual class: inhibitors; hit rate 1% among 390,000; AID 588453; further: on the % scale 0 is the no-effect control and ±100 the full control effect; nearly all actives have a fitted effect of over 65% in size
# Target sequence (O89049 whole entry, looked up): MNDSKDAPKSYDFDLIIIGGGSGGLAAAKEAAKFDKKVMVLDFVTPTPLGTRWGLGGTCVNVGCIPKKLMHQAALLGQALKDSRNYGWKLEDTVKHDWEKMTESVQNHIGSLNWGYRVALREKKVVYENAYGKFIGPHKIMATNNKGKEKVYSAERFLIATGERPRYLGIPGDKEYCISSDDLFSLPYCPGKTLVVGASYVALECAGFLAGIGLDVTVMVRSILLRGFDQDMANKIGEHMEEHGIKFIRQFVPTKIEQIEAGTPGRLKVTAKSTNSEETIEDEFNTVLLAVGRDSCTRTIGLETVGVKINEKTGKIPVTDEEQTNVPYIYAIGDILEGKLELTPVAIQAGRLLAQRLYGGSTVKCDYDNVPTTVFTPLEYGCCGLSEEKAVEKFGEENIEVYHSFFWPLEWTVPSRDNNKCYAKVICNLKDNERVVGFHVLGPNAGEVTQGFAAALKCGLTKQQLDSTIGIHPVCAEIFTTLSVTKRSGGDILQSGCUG
#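 Rat TrxR1 (90 nM in the dispensed reagent) was pre-reduced with 400 uM NADPH for 5 min at room temperature, then incubated with compound for 15 min. After 400 uM selenite was added, NADPH fluorescence (Ex 340/Em 450 nm) was followed for 8 min.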
# GALK inh = galactokinase (human) inhibition; Purified GALK, Kinase-Glo residual ATP luminescence; hit rate 0.007% among 270,000; Potency, µM (highest dose often 57.5 µM), inactives show top-dose activity change, negative = inhibition, most hits filed as inhibitors; AID 1868; further: on the % scale 0 is the no-effect control and ±100 the full control effect
#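 5 nM enzyme, 35 uM ATP, 100 uM galactose, 20 mM HEPES pH8.0, 5 mM MgCl2; 1 h RT; residual ATP by Kinase-Glo Plus luminescence, qHTS format.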
# A549 tox = kills or reduces viability of A549 cells in Nrf2 counter-screen; A549 ARE-Fluc cells, CellTiter-Fluor viability, 18-24 h; Potency, µM (doses to about 46 µM), without a hit: at the highest dose activity change, negative = cytotoxicity, most hits filed as inhibitors; hit rate 0.16% among 390,000; further: on the % scale 0 is the no-effect control and ±100 the full control effect
#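 A549 ARE_Fluc cells in 5% FBS OPTI-MEM were exposed to compounds in concentration-response for 18-24 h at 37 deg C. Viability was read by CellTiter-Fluor fluorescence (Ex 405/Em 525) after 30 min, before the luciferase read.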
# Nrf2 inh = blocks Nrf2 signaling. A549 ARE-Fluc reporter, luciferase luminescence, 18-24 h. Potency, µM (doses to about 46 µM), for the others: at the top dose activity change, negative = inhibition, actives largely listed as inhibitors. hit rate 2.1% among 360,000. AID 504444; further: on the % scale 0 is the no-effect control and ±100 the full control effect; nearly all actives have a fitted effect of over 60% in size
#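 Cells were seeded and rested 2 h, then exposed to compounds for 18-24 h. CellTiter-Fluor was read first as a viability measure. BugLite was added 15 min before the final luminescent read of ARE-luciferase activity in A549 cells.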
# Nrf2 ARE act = activators of Nrf2 (ARE) signaling | Potency, µM (titrated, usually from 46.1 µM), inactives show at the top dose activation, usual class: activators | AID 624171 | hit rate 0.31% among 410,000 | AREc32 ARE-luciferase reporter (MCF7-derived line), luminescence, 24 h; further: % of control where 0% means no effect; nearly all actives have a fitted effect of over 65% in size
#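 Luminescent ARE reporter assay in AREc32_Fluc cells: overnight plating at 37 deg C, 24 hr compound incubation, Steady-Glo added, 30 min RT before reading.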
# TrxR1 substrate = substrates of rat thioredoxin reductase 1 | purified TrxR1 substrate turnover, NADPH consumption readout | Potency, µM (top dose mostly 114 µM), for the others: top-dose activity change, negative = substrate turnover | hit rate 0.01% among 390,000 | AID 588456; further: on the % scale 0 is the no-effect control and ±100 the full control effect; nearly all actives have a fitted effect of over 50% in size
#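 Rat TrxR1, dispensed at 90 nM, was prereduced with 400 uM NADPH (final) for 5 min at ~22 deg C, then incubated with compound 15 min before 400 uM selenite. A first-read NADPH fluorescence drop versus no-compound background flagged substrates.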
# * = called active by the depositor; ? = inconclusive; . = no result shown; [ ] = another dose, or the depositor's remark. The call rests on the fitted dose curve; in most records, active means well fitted curve in the direction sought with a large enough effect; inconclusive means small, poorly fitted or top-dose-only effect, or another doubt; inactive means no such curve, though single readings can be large; an effect the other way counts as inactive or inconclusive. Potency means the concentration at half of the fitted maximal effect.
SMILES,rTrxR1 inhibitor,GALK inh,A549 tox,Nrf2 inh,Nrf2 ARE act,TrxR1 substrate
COc1ccc(C2(C(=O)c3ccccc3)C(=O)c3ccccc3C2=O)cc1,2.2µM*,4%,-10%,18%,0%,3%
CCC(=O)N1CCN(c2ccc(Cl)cc2NC(=O)c2ccc([N+](=O)[O-])o2)CC1,-2%,-5%,-5%,-4%,11µM*,-3%
CC(=O)c1cccc(OCc2cc(C(=O)N(C)CCc3ccccn3)no2)c1,-28%,-2%,8%,1%,1%,-2%
Cn1ncc2cc(NC(=S)NC(=O)c3ccccc3)ccc21,25µM*,-1%,?,?,4%,-10%
CCc1nn2c(=O)cc(N3C(C)CNCC3C)nc2s1 (configuration not stated),.,.,-1%,12%,.,.
CC1CCC2(CC1)NC(=O)N(CC(=O)Nc1cccc(S(=O)(=O)N3CCCCC3)c1)C2=O (configuration not stated),13%,.,-2%,18µM*,-1%,-6%
COc1ccc(/C=N\NC(=O)COc2ccc(C(C)(C)C)cc2)cc1Cn1nc(C)cc1C,14%[57.1 µM],-12%,15µM*,.,14%,5%[57.1 µM]
CCOC(=O)c1c(C)oc2nc(C)nc(NCCc3ccc(S(N)(=O)=O)cc3)c12,5%,.,-7%,-6%,4%,-5%
Cc1ccc(C)c(N2CCN(C(=O)c3ccc(Cn4c(=O)[nH]c5ccccc5c4=O)cc3)CC2)c1,-1%,-2%,-22%,7.3µM*,-1%,-6%
c1ccc2sc(C3CCN(Cc4nnnn4Cc4ccc5c(c4)OCO5)CC3)nc2c1,13%[57.1 µM],-1%,2%,?,0%,-9%
C=C1CC(COc2cc(=O)oc3ccccc23)(c2ccccc2)OC1=O (configuration not stated),32µM*,.,-11%,?,?,-7%
Cc1c(C#N)c(NC(=O)CCl)n(Cc2ccc(F)cc2)c1C,?,-2%,-25%,18µM*,?,3%
CCOc1ccc(-n2nc(CO)c(C(=O)NCc3cccs3)n2)cc1,42%,.,0%,3%,5%,85%
C=CCOc1ccc(C2/C(=C(\O)c3ccc(F)cc3)C(=O)C(=O)N2CCCN(C)C)cc1 (configuration not stated),35µM*,5%,-7%,2%,0%,-4%
CC1=C(CC(=O)O)c2cc(F)ccc2/C1=C/c1ccc(S(C)=O)cc1 (configuration not stated),35µM*,2%,-8%,?,7%,-4%
CCOc1ccc(CN2C(=O)c3ccccc3C2C(=O)NCCc2ccc(OC)c(OC)c2)cc1 (configuration not stated),14%[57.1 µM],.,-3%,.,-1%,3%[57.1 µM]
COc1ccccc1N1CCN(S(=O)(=O)c2ccc3nc(-c4ccccc4)[nH]c3c2)CC1,17%[57.1 µM],.,-12%,23µM*,3%,-2%
CS(=O)(=O)c1nc([N+](=O)[O-])nn1CCCc1ccccc1,-55%,.,-9%,?,-3%,8%[57.1 µM]
O=C(c1ccc(F)cc1)N1c2nc(-c3ccco3)nn2C2(CCCCC2)[C@@H]2CCCC[C@@H]21,?,.,-4%,9%,5%,1%
Nc1ncn(C(=S)Nc2ccccc2)n1,16µM*,.,-2%,-3%,12%,-6%
Cc1nc2oc3ccccc3c(=O)c2cc1C(=O)O,10%[57.1 µM],8%,-4%,9%,0%,-5%[57.1 µM]
O=C(O)C1Nc2c(C(F)(F)F)ccc(Cl)c2C2C=CCC12 (configuration not stated),?,0%,-1%,-13%,5%,3%[2.29 µM]
O=C(Nc1sc2c(c1C(=O)O)CCCCC2)c1ccccc1,-13%,2%,-11%,?,4%,-9%
COc1ccccc1NC(=O)C1=C(C)N(c2ccccc2)C(=S)NC1c1cccc(C(F)(F)F)c1 (configuration not stated),12%,0%,-7%,15µM*,0%,-5%[57.1 µM]
O=C(Cc1ccc(-n2c(=O)[nH]c3ccsc3c2=O)cc1)N1CCN(c2ccc(Cl)cc2)CC1,7%[57.1 µM],1%,-1%,23µM*,5%,-22%[57.1 µM]
SMILES,rTrxR1 inhibitor,GALK inh,A549 tox,Nrf2 inh,Nrf2 ARE act,TrxR1 substrate
O=C(C1CCC(Cn2c(=S)[nH]c3ccccc3c2=O)CC1)N1CCN(c2ccccc2)CC1 (configuration not stated),24%[57.1 µM],.,-7%,?,-1%,9%[57.1 µM]
COC(=O)c1c(NC(=O)c2ccccc2)sc(C(N)=O)c1C,26%[57.1 µM],12%,-6%,?,1µM*,18%[57.1 µM]
O=c1c2ccccc2c(-c2cccc(C(F)(F)F)c2)nn1-c1ccccc1,10%[57.1 µM],.,1%,-7%,0%,-20%[57.1 µM]
Nc1nc(NCCc2ccccc2)c2[nH]cnc2n1,19%,.,11%,?,.,10%
COC(=O)c1ccccc1NC(=O)c1ccc(F)cc1F,.,.,-1%,8%,.,.
O=[N+]([O-])c1ccc(Oc2ccc(Oc3ccc(C(F)(F)F)cn3)cc2)nc1,24%,1%,0%,16µM*,0%,-1%
O=C(C[N+]1(CCO)CCOCC1)c1cccs1,-7%,.,.,.,.,-2%
CCOC(=O)c1cccc(NC(=O)C2CCN(S(=O)(=O)c3cccs3)CC2)c1,28%,0%,?,.,2%,-7%
COC(=O)c1c(NC(=O)/C=C/C(=O)O)sc(C)c1-c1ccc(C)c(C)c1,-2%,2%,-2%,-6%,18µM*,-8%
CC(C)Oc1ccc(C(=O)CCN2CCOCC2)cc1,3.5µM*,.,-1%,-4%,0%,5%
O=[N+]([O-])c1cccnc1N1CCN(Cc2ccc3c(c2)OCO3)CC1,13%[57.1 µM],-3%,-1%,3%,0%,5%[57.1 µM]
CC(C)Cn1c(N)c(C(=O)COC(=O)c2ccc3c(c2)OCCO3)c(=O)n(C)c1=O,6%,0%,-15%,10µM*,0%,2%
Cc1noc(C)c1COC(=O)c1ccccc1NC(=O)Cc1ccccc1,-14%,12%,.,15µM*,2%,-2%
CC(C)(C)OC(=O)NCCCCCNC(=O)c1nc[nH]c1C(=O)N1CCN(C(=O)OC(C)(C)C)CC1,27%[57.1 µM],.,-8%,-17%,-1%,12%[57.1 µM]
Cc1[nH]nc2c1C(c1ccc(-c3ccc(Cl)cc3)o1)C(C#N)=C(N)O2 (configuration not stated),-23%,.,-10%,20%,16µM*,-8%
NC(=O)CN1CCN(S(=O)(=O)c2ccc(Cl)cc2)CC1,35%[57.1 µM],-2%,1%,3%,0%,14%[57.1 µM]
O=S(=O)(Nc1cccc(-c2cn3cccnc3n2)c1)c1ccc(F)cc1,?,0%,-28%,16µM*,6%,188%

# From PubChem BioAssay
